Results on eight compounds are retold here after PubChem BioAssay (Tox21).

Inconclusive results are not listed. Activity calls are given as the source filed them. Unless noted, calls come from the whole dose curve; as a rule, active = well fitted curve in the direction sought with a large enough effect in the repeat runs; inconclusive = weak or mixed curves; inactive = no such curve, though single readings can be large; an effect the other way counts as inactive or inconclusive.

Assay [1] is described as follows: qHTS assay to identify aromatase inhibitors - cell viability counter screen (AID 743084).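 Note: cells stimulated with testosterone during compound exposure; nearly all actives have a fitted effect of over 55% in size.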
Assay [2] deals with Aryl hydrocarbon receptor (Homo sapiens) (UniProt P35869). Briefly: qHTS assay to identify small molecule that activate the aryl hydrocarbon receptor (AhR) signaling pathway (AID 743085).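 For activation: HG2L7.5c1 human HepG2 liver cells with stably integrated DRE-driven firefly reporter; series mostly up to about 70 µM.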 Note: nearly all actives have a fitted effect of over 15% in size. Note: potency is the fitted concentration of half-maximal effect. In outline: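 24 h compound exposure, 37C, HepG2-derived HG2L7.5c1 cells with DRE-responsive luciferase. Readouts: fluorescence viability, then luminescence at room temperature after 30 min.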
Aryl hydrocarbon receptor (Homo sapiens), sequence (P35869 whole entry, looked up): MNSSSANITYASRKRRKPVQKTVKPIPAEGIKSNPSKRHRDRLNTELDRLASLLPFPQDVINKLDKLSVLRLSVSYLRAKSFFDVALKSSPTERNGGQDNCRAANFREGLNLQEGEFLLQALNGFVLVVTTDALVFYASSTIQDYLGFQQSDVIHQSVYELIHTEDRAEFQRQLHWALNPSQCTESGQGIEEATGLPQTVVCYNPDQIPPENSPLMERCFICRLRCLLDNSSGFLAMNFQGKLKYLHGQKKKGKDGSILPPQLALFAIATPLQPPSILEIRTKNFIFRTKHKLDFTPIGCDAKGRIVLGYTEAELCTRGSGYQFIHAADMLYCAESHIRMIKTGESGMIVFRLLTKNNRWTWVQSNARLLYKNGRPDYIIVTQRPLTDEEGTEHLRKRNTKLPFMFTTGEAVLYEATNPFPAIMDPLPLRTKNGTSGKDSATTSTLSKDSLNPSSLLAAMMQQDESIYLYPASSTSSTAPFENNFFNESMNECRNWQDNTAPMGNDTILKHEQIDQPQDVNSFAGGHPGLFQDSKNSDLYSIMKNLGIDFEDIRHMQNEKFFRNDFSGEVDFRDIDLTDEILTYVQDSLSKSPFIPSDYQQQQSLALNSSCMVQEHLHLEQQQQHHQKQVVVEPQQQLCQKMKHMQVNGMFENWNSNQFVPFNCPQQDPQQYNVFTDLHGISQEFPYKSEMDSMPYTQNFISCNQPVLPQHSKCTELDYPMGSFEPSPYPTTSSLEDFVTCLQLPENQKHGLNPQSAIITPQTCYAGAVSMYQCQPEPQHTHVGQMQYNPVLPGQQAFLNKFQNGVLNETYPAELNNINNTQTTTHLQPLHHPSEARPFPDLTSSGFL

The nature of assay [3]: qHTS assay to identify small molecule that activate the aryl hydrocarbon receptor (AhR) signaling pathway - cell viability counter screen (AID 743086).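 Note: HepG2 liver cells carrying the AhR DRE luciferase reporter; series mostly up to about 70 µM; nearly all actives have a fitted effect of over 45% in size.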 Put shortly: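 HepG2-AhR-luc (HG2L7.5c1) cells, 4000/well, were preincubated 5 h at 37C, exposed to compound in qHTS format for 24 hr at 37C, then given CellTiter-Fluor for 30 min; viability was read as fluorescence in the reporter wells.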

The target of assay [4] is Peroxisome proliferator-activated receptor gamma (Homo sapiens) (UniProt P37231). Briefly: qHTS assay to identify small molecule agonists of the peroxisome proliferator-activated receptor gamma (PPARg) signaling pathway (AID 743094; active = well fitted activation curve with a large enough effect in the signal ratio in the repeat runs, not every such curve was filed as active; the % refers to the signal ratio). Put shortly: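 Quantitative HTS agonist mode: stable HEK293H line with UAS-beta-lactamase reporter under PPARg control, 17 h compound exposure at 37C, fluorescence after 1 h FRET substrate loading at room temperature.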
Peroxisome proliferator-activated receptor gamma (Homo sapiens), sequence (P37231 whole entry, looked up): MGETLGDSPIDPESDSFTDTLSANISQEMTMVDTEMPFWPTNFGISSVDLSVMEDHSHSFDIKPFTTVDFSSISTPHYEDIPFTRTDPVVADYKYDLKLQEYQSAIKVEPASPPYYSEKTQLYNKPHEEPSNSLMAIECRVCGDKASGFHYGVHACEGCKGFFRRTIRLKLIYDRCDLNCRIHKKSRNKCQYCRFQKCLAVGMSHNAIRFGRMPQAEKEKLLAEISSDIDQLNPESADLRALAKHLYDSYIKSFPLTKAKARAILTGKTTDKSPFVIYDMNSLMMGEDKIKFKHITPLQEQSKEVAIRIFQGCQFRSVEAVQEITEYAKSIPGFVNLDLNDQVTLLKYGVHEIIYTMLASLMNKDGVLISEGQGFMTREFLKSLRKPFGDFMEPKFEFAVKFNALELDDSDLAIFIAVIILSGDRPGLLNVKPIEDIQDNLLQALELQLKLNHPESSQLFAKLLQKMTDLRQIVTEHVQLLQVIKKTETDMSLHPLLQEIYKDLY

A short description of assay [5]: qHTS assay for small molecule agonists of the antioxidant response element (ARE) signaling pathway (AID 743202; active = well fitted activation curve with a large enough effect in the signal ratio in the repeat runs, not every such curve was filed as active; the % refers to the signal ratio; note: potency is the fitted concentration of half-maximal effect). In outline: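 Compounds delivered in DMSO to ARE-bla HepG2 cells (2,000 cells/well, pre-incubated 5 h) and left 16 h at 37 C. LiveBLAzer B/G FRET substrate then added for 2 h at RT before fluorescence reading.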
A short description of assay [6]: qHTS assay for small molecule agonists of the antioxidant response element (ARE) signaling pathway - cell viability counter screen (AID 743203; calls by dose curve; note: nearly all actives have a fitted effect of over 55% in size). Put shortly:
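Seeded at 2,000 cells/well, ARE-bla HepG2 cells were incubated 5 hrs before compound addition. After 16 hrs of treatment at 37C with 5% CO2, CellTiter-Glo reagent was added and luminescence read 30 min later.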

Assay [7] in a line: qHTS assay for small molecule activators of the heat shock response signaling pathway - cell viability counter screen (AID 743209). Note: nearly all actives have a fitted effect of over 50% in size. In outline:
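First, HSE-bla HeLa cells were seeded at 1500 cells/well and kept overnight at 37 C. Next, compounds were pinned in and incubated 5 h. After the FRET substrate step, CellTiter-Glo was added and luminescence read 30 min later.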

The nature of assay [8]: qHTS assay for small molecule activators of the heat shock response signaling pathway (AID 743210; active = well fitted activation curve with a large enough effect in the signal ratio in the repeat runs, with a control signal flat, not every such curve was filed as active; the % refers to the signal ratio;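 note: HeLa cells with beta-lactamase reporter driven by heat shock elements; series mostly up to about 63 µM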). Put shortly: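 Reporter gene assay: HeLa cells stably bearing an HSE-bla construct, compound treatment 5 h at 37 C, LiveBLAzer substrate 2.5 h at RT, fluorescence intensity.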
The nature of assay [9]: qHTS assay to identify small molecule antagonists of the peroxisome proliferator-activated receptor delta (PPARd) signaling pathway - cell viability counter screen (AID 743213). Note: nearly all actives have a fitted effect of over 50% in size. Put shortly: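 HEK293H cells with the PPARd UAS-bla reporter, co-treated 17 h at 37 C with compounds and L165041 (300 nM final), were lysed with CellTiter-Glo. Luminescence indicated viable cell content.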

Assay [10] can be described thus: qHTS assay to identify small molecule agonists of the farnesoid-X-receptor (FXR) signaling pathway - cell viability counter screen (AID 743218). Note: nearly all actives have a fitted effect of over 45% in size. Put shortly: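 Cytotoxicity counter-screen run in parallel, same wells: FXR-UAS-bla HEK 293T cells dosed 16 h at 37 C, viability read by CellTiter-Glo luminescence after 30 min at room temperature.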
Assay [11] can be described thus: qHTS assay to identify small molecule antagonists of the farnesoid-X-receptor (FXR) signaling pathway - cell viability counter screen (AID 743221; active = well fitted cell-killing curve with a large enough effect in the repeat runs, not every such curve was filed as active; note: nearly all actives have a fitted effect of over 50% in size). Put shortly: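 In GeneBLAzer FXR-UAS-bla HEK 293T cells stimulated with 50 uM chenodeoxycholic acid (final), compounds acted for 16 h at 37 C. Viability was assessed afterwards by CellTiter-Glo luminescence.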
Assay [12] addresses Vitamin D3 receptor (Homo sapiens) (UniProt P11473). The experiment in a line: qHTS assay to identify small molecule agonists of the vitamin D receptor (VDR) signaling pathway (AID 743222; calls by dose curve). Put shortly:
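Quantitative HTS agonist-mode screen: compounds in DMSO were pin-transferred onto VDR-bla cells and incubated 16 h at 37C, 5% CO2. Reporter activity was detected with LiveBLAzer B/G FRET substrate after 2 h at room temperature.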

Assay [13] concerns the target Peroxisome proliferator-activated receptor gamma (Homo sapiens) (UniProt P37231). The experiment in a line: qHTS assay to identify small molecule antagonists of the peroxisome proliferator-activated receptor gamma (PPARg) signaling pathway (AID 743191; calls by dose curve; note: nearly all actives have a fitted effect of over 30% in size; note: potency is the fitted concentration of half-maximal effect). In outline: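 GeneBLAzer PPARg UAS-bla HEK293H cells carrying a UAS-driven beta-lactamase reporter were plated at 3000 cells/well, preincubated 5 h at 37C, then given compound for 17 h at 37C; LiveBLAzer B/G FRET substrate was read after 1 h at room temperature.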

Assay [14] in a line: qHTS assay to identify small molecule antagonists of the peroxisome proliferator-activated receptor gamma (PPARg) signaling pathway - cell viability counter screen (AID 743194). Note: nearly all actives have a fitted effect of over 55% in size. In outline:
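PPARg-UAS-bla HEK293H cells were plated, rested 5 h at 37 C, then treated with compounds plus rosiglitazone (50 nM final) for 17 h at 37 C; viability was then read by CellTiter-Glo luminescence after 30 min at room temperature.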

Assay [15] deals with Peroxisome proliferator-activated receptor delta (Homo sapiens) (UniProt Q03181). The experiment in a line: qHTS assay to identify small molecule antagonists of the peroxisome proliferator-activated receptor delta (PPARd) signaling pathway (AID 743215; active = well fitted inhibition curve with a large enough effect in the signal ratio in the repeat runs, not every such curve was filed as active; the % refers to the signal ratio;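 note: cells stimulated with agonist L165041 at 300 nM final during compound exposure; series mostly up to about 62 µM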). Put shortly:
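Inhibition of L165041-driven (300 nM final) PPARd signaling is scored in HEK293H UAS-bla cells. Exposure lasts 17 h at 37 C; beta-lactamase activity is then read by FRET substrate fluorescence after 2 h at room temperature.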

Assay [16] is described as follows: qHTS assay to identify small molecule agonists of the peroxisome proliferator-activated receptor delta (PPARd) signaling pathway - cell viability counter screen (AID 743211). Note: nearly all actives have a fitted effect of over 55% in size. In outline:
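Luminescent ATP viability assay (CellTiter-Glo, 30 min RT) in UAS-bla HEK293H cells carrying the PPAR delta reporter construct, 3000 cells/well, after a 17 h compound treatment at 37 C.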

Assay [17] deals with Bile acid receptor (Homo sapiens) (UniProt Q96RI1). Briefly: qHTS assay to identify small molecule antagonists of the farnesoid-X-receptor (FXR) signaling pathway (AID 743217; active = well fitted inhibition curve with a large enough effect in the signal ratio in the repeat runs, not every such curve was filed as active; the % refers to the signal ratio). In outline:
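Antagonist mode against 50 uM (final) chenodeoxycholic acid stimulation in FXR-bla HEK 293T cells, 16 h at 37 °C. Inhibition detected as reduced beta-lactamase activity via LiveBLAzer B/G FRET fluorescence after 2 h at room temperature.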

Assay [18] shares this target. The experiment in a line: qHTS assay to identify small molecule agonists of the farnesoid-X-receptor (FXR) signaling pathway (AID 743220; active = well fitted activation curve with a large enough effect in the signal ratio in the repeat runs, not every such curve was filed as active; the % refers to the signal ratio). Put shortly: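 Beta-lactamase reporter under UAS control in GeneBLAzer FXR HEK 293T cells (5000/well) measured with LiveBLAzer FRET substrate after 2 h at room temperature. Compound exposure lasted 16 h at 37C.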
For assay [19], the target named is Peroxisome proliferator-activated receptor delta (Homo sapiens) (UniProt Q03181). Briefly: qHTS assay to identify small molecule agonists of the peroxisome proliferator-activated receptor delta (PPARd) signaling pathway (AID 743212; calls by dose curve). In outline: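 A PPARd-bla HEK293H line with beta-lactamase under an Upstream Activator Sequence is treated with compounds at 37 C. Substrate loading for 2 h at room temperature precedes the fluorescence measurement.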
Peroxisome proliferator-activated receptor delta (Homo sapiens), sequence (Q03181 whole entry, looked up): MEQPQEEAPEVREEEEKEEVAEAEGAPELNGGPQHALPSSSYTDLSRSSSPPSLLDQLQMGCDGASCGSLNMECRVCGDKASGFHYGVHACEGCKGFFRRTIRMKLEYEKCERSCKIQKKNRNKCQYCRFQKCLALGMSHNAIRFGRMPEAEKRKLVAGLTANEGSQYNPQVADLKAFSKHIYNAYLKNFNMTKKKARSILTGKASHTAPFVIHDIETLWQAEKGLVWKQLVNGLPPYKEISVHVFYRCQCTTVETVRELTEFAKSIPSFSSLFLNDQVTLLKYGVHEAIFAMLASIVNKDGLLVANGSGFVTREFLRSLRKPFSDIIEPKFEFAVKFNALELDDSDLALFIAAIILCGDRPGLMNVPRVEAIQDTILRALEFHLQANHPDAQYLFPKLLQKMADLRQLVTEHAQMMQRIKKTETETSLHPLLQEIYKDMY

The target in assay [20] is Vitamin D3 receptor (Homo sapiens) (UniProt P11473). Briefly: qHTS assay to identify small molecule antagonists of the vitamin D receptor (VDR) signaling pathway (AID 743223; active = well fitted inhibition curve with a large enough effect in the signal ratio in the repeat runs, not every such curve was filed as active; the % refers to the signal ratio). In outline: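 Agonist 1alpha,25-dihydroxyvitamin D3 (3 nM in well) was added with each compound to VDR-bla cells preincubated 4 h. Cells stood 16 h at 37C, then FRET substrate 2 h at room temperature; fluorescence intensity recorded.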
Vitamin D3 receptor (Homo sapiens), sequence (P11473 whole entry, looked up): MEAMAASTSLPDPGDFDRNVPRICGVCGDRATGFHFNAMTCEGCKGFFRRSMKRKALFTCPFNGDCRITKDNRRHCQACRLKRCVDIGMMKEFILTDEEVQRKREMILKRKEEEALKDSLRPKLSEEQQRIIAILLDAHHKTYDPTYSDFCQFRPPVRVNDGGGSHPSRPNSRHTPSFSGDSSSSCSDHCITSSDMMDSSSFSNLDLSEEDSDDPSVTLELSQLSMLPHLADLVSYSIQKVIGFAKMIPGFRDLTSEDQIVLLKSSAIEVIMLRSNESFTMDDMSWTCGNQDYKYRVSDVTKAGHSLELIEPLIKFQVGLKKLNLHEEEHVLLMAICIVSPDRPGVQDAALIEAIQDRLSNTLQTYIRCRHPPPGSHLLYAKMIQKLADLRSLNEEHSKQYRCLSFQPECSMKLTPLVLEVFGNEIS

Bile acid receptor (Homo sapiens), sequence (Q96RI1 whole entry, looked up): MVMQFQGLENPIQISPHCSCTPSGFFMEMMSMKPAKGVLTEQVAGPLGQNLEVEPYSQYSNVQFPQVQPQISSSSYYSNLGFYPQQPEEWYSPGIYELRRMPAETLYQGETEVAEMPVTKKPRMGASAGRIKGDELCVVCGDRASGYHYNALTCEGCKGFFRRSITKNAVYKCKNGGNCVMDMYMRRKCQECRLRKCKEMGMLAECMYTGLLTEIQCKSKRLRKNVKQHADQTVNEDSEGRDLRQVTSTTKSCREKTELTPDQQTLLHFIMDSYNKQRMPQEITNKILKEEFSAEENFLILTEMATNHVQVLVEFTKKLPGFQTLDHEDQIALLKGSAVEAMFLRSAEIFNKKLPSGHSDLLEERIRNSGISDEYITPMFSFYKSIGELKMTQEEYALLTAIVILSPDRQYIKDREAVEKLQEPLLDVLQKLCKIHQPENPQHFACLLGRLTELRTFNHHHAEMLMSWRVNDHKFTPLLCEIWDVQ

For the compound `O=C(O)c1cc(C(=O)O)cc([N+](=O)[O-])c1`, the Potency result in assay [1], in assay [2], in [3], in [4], in [5] and in assay [6] was “inactive” throughout. Further, the Potency entry in assay [9], in assay [10] and in assay [11] was “inactive” each time. The compound was classed as inactive in [7], in assay [8] and in assay [12].

Take `CCCC1CCCC(=O)O1` (stereo not drawn): the Potency result in assay [1], in [2], in assay [3], in assay [13], in [14] and in assay [5] was “inactive” in each case. For the same compound, the Potency entry in assay [6], in [9], in assay [10] and in assay [11] was “inactive” in each case. Further, the call in assay [7], in assay [8] and in [15] was inactive.

As for `CC(=O)Nc1ccn(C2COC(COC(=O)c3ccccc3)O2)c(=O)n1` (stereo not drawn), the Potency entry in assay [1], in assay [2], in assay [3], in [14], in assay [6] and in assay [16] was “inactive” each time. For the same compound, the Potency entry in [9] and in assay [11] was “inactive” each time. The outcome in [7] and in assay [8] was inactive.

Turning to `C[C@H](CN1CCCC1)C(=O)c1ccc(C(F)(F)F)cc1`, the Potency entry in [1], in assay [2], in [3], in [4], in assay [14] and in [6] was “inactive” in each case. In addition, in assay [10], the Potency entry is “inactive”. In addition, the result in assay [7], in assay [8], in [15], in assay [17] and in assay [18] was inactive.

With `O=C(OCCCCCOC(=O)c1ccccc1)c1ccccc1`, the Potency result in [1], in assay [2], in assay [3], in [4], in [5] and in assay [6] was “inactive” throughout. In addition, the Potency result in assay [16], in [19], in [9], in assay [10] and in [11] was “inactive” throughout. Further, the result in assay [7], in assay [8] and in assay [15] was inactive.

For the compound `O=C(O)c1cccnc1Nc1cccc(C(F)(F)F)c1`, the Potency result in assay [1], in assay [2], in assay [3], in assay [6], in assay [16] and in [10] was “inactive” each time. Further, in [13], the Potency was 11.9 µM (active). Also, the call in [8], in assay [17], in assay [18] and in assay [12] was inactive.

For the compound `CC(C)CC(C)(C)C`, the Potency result in assay [1], in assay [2], in [3], in assay [4], in assay [14] and in assay [6] was “inactive” throughout. For the same compound, the Potency entry in assay [19], in assay [9], in [10] and in assay [11] was “inactive” each time. Moreover, the result in assay [7], in [8], in assay [15], in assay [12] and in [20] was inactive.

With `CCc1ccc2c(c1)C(=O)c1ccccc1C2=O`, the Potency result in assay [1], in assay [3], in assay [4], in assay [6], in assay [9] and in assay [11] was “inactive” each time. The Potency in assay [2] was 27.3 µM (active); in [5], 34.4 µM (active). Besides, the outcome in [7], in assay [8] and in assay [12] was inactive.
